Screens from PubChem.
ALR inh: inhibitors of human ALR sulfhydryl oxidase, primary screen, biochemical, H2O2 detection, HRP-luminol luminescence, single point. actives 3.8% (n = 290,000). AID 485317, 2010. purified ALR, DTT oxidation. FAD-linked sulfhydryl oxidase ALR (Homo sapiens), P55789. inhibition, % (no concentration beside the values);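 active = mean replicate inhibition above about 79%, with every replicate also reaching it, limit read from the data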
Bfl-1 A1 inh: caspase 3/7 activation in MEF A1-2A-BIM cells, primary screen, A1 inhibitor project, cell-based, luminescence, HTS. Caspase-Glo 3/7 luminescence, 3 h; percent of clofoctol response, vehicle zero. caspase activation, % (concentration not given with the values). actives 0.066% (n = 330,000). AID 2462, 2010;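 active = over half of replicate activation scores above 10%, or exactly half above 10 with the replicate mean above 10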
AHR activator: AHR activators, primary screen, cell-based, luminescence, luciferase reporter, human; activation, % at 5 µM; Aryl hydrocarbon receptor (Homo sapiens), P35869; actives 2.5% (n = 320,000); AHR-responsive luciferase reporter cells; in the data active = activation above about 47%;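 also: 0% = vehicle wells and 100% = reference agonist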
Efflux pump inh: inhibitors of Candida efflux pumps in yeast, primary screen, S. cerevisiae, Nile Red, multiplex; S. cerevisiae Candida pump triplex; inhibition, % at 10 µM; actives 0.44% (n = 330,000);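 active = plate passing quality check with inhibition over a set limit, or well fluorescence over plate mean plus 4 SD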;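 also: Nile Red retained in pooled yeast measured as flow cytometry median fluorescence; 0% = buffer negative control and 100% = Enniatin B positive control; higher means more Nile Red kept so more efflux inhibition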
Mot1-301 SUMO: yeast Mot1-301 growth rescue at high temperature, primary screen, SUMOylation pathway inhibitor project, S. cerevisiae, ATP luminescence, 38.5C. S. cerevisiae Mot1-301 growth rescue; percent above DMSO median, 100 means doubled. growth rescue, % at 18.8 µM. actives 1% (n = 320,000);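 active = every valid replicate shows activation above 250% relative to neutral control wells; inactive = the rest, any valid replicate at or below 250%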;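 also: OY570 slx delta 5 strain wells were the positive control but not used for scaling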
VLA-4 inh: inhibition in human VLA-4 binding assay, primary screen, VLA-4 allosteric modulator project, MLPCN library, flow cytometry, VLA-4 expressing cells. Integrin alpha-4 (Homo sapiens), P13612. ligand binding flow cytometry. inhibition, % (about 7 µM as worked out from the volumes in the protocol). actives 0.2% (n = 330,000); in the data active = inhibition above about 50%
Starred values were filed as active, the others as inactive. An excerpt weighted towards active compounds, which were near 7.2% of everything screened.

Screening Cc1ccccc1-n1nc(-c2ccc(N)cc2)cc1N returned ALR inh inconclusive, Bfl-1 A1 inh 2.1, AHR activator 3.9, Efflux pump inh 0.0, Mot1-301 SUMO -14.4 and VLA-4 inh 7.2.
O=C1C2CC=CCC2C(=O)N1Cc1nnc(-c2ccccc2Br)o1 (stereo not drawn) was read as ALR inh 2.8, Bfl-1 A1 inh 1.0, AHR activator 1.8, Efflux pump inh 0.0, Mot1-301 SUMO -12.3 and VLA-4 inh -0.5.
For O=C(COC(=O)C1CC(O)CN1S(=O)(=O)c1ccccc1[N+](=O)[O-])c1ccc[nH]1 (stereo not drawn) the results were ALR inh -7.5, Bfl-1 A1 inh 2.1, AHR activator 13.0, Efflux pump inh 0.2, Mot1-301 SUMO -12.5 and VLA-4 inh -3.4.
COc1ccc(NC2CCCN(Cc3cccc4cnccc34)C2)cc1 (stereo not drawn) was read as Bfl-1 A1 inh 0.1, AHR activator 0.9, Efflux pump inh 0.0, Mot1-301 SUMO -9.5 and VLA-4 inh -18.9.
Cc1cc(N2CCOCC2)nc2ccc(NC(=S)NCc3ccc4c(c3)OCO4)cc12 was read as ALR inh 98.8*, Bfl-1 A1 inh -0.1, AHR activator 4.7, Efflux pump inh -0.2, Mot1-301 SUMO -22.9 and VLA-4 inh 0.7.
For COc1cccc(-c2ccnc3[nH]n(-c4ccccc4)c(=O)c23)c1 the results were ALR inh -2.2, Bfl-1 A1 inh -1.4, AHR activator 6.4, Efflux pump inh 0.1, Mot1-301 SUMO -10.9 and VLA-4 inh 6.2.
Screening O=S(=O)(Nc1ccc(N2CCCCC2)cc1)c1ccc(F)cc1 returned ALR inh 98.5*, Bfl-1 A1 inh 0.4, AHR activator -0.2, Efflux pump inh -0.1, Mot1-301 SUMO 29.6 and VLA-4 inh -1.0.
COc1ccccc1N1CCN(CC(=O)N2N=CCC2c2ccccc2)CC1 (stereo not drawn) was read as ALR inh 22.4, Bfl-1 A1 inh 0.6, AHR activator -0.7, Efflux pump inh -0.1, Mot1-301 SUMO -4.8 and VLA-4 inh -8.4.
`c1ccc(Oc2ccc(-n3cnnn3)cc2)cc1` gave ALR inh -6.8, Bfl-1 A1 inh 1.1, AHR activator -1.1, Efflux pump inh 0.4, Mot1-301 SUMO -17.2 and VLA-4 inh 0.8.
`CCOC(=O)c1sc(Nc2nc3c(F)cccc3s2)cc1C` gave ALR inh 2.4, Bfl-1 A1 inh 0.3, AHR activator 52.5*, Efflux pump inh 0.1, Mot1-301 SUMO -5.0 and VLA-4 inh 10.0.
COc1ccc(OC)c(NC(=O)c2sc3nc(Cc4ccccc4)cc(C(F)(F)F)c3c2N)c1 was read as ALR inh -4.7, Bfl-1 A1 inh -0.3, AHR activator 3.2, Efflux pump inh 0.1, Mot1-301 SUMO 402.5 and VLA-4 inh -0.4.
For COc1ccc(C(=O)Nc2ccc(Cn3ccnc3)cc2)cc1OC the results were Bfl-1 A1 inh -1.3, AHR activator 50.9*, Efflux pump inh 0.0, Mot1-301 SUMO 5.5 and VLA-4 inh 13.4.
Screening Cc1nn(CC(=O)Nc2cccc(S(N)(=O)=O)c2)c(C)c1[N+](=O)[O-] returned Bfl-1 A1 inh -0.2, AHR activator 4.1, Efflux pump inh 0.1, Mot1-301 SUMO -2.2 and VLA-4 inh 12.4.
`Cc1cccc(/C=N\NC(=O)c2csnn2)c1` gave Bfl-1 A1 inh -9.1, AHR activator 70.4*, Efflux pump inh -0.3, Mot1-301 SUMO 41.1 and VLA-4 inh -11.7.
For Cc1ccc(S(=O)(=O)NCC(=O)OCc2csc(-c3ccccc3)n2)cc1 the results were ALR inh 16.7, Bfl-1 A1 inh -0.3, AHR activator 7.3, Efflux pump inh 1.0, Mot1-301 SUMO -2.6 and VLA-4 inh 5.8.
